# Measurements from article PMC5540273 (PLoS ONE, 2017).
# Like-named read-outs stand apart in the source and are kept apart here.
# Tests used:
# FYN = conditions: concentration: 1 μM, replicates: in singlicate; n = 1
# GAK = conditions: concentration: 1 μM, replicates: in singlicate; n = 1
# GCN2(Kin.Dom.2,S808G) = test system: T1, GCN2(Kin.Dom.2,S808G); conditions: concentration: 1 μM, replicates: in singlicate; n = 1
# T1 construct: gene EIF2AK4
# GRK1 = conditions: concentration: 1 μM, replicates: in singlicate; n = 1
# GRK2 = test system: T2, GRK2; conditions: concentration: 1 μM, replicates: in singlicate; n = 1
# T2 construct: gene ADRBK1
# GRK3 = test system: T3, GRK3; conditions: concentration: 1 μM, replicates: in singlicate; n = 1
# T3 construct: gene ADRBK2
# GRK4 = conditions: concentration: 1 μM, replicates: in singlicate; n = 1
# GRK7 = conditions: concentration: 1 μM, replicates: in singlicate; n = 1
# GSK3A = conditions: concentration: 1 μM, replicates: in singlicate; n = 1
# GSK3B = conditions: n = 1
# [1] = concentration: 1 μM, replicates: in singlicate
# 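Also: KINOMEscan kinase panel screen.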
smiles,measurement,setting,value
O=C1NC(=O)C(c2ccccc2Cl)=C1Nc1cccc(Cl)c1 [SB-342409],%Inh,FYN,22%
same,%Inh,GAK,7%
same,%Inh,"GCN2(Kin.Dom.2,S808G)",0%
same,%Inh,GRK1,13%
same,%Inh,GRK2,0%
same,%Inh,GRK3,36%
same,%Inh,GRK4,26%
same,%Inh,GRK7,0%
same,%Inh,GSK3A,45%
same,%Inh,GSK3B; 1 µM,33%
CC(C)NCC(Cc1ccccc1)NC(=O)c1cc(Br)c(-c2ccnc3[nH]ccc23)s1.Cl.Cl (stereo not shown) [GSK1383281],%Inh,FYN,2%
same,%Inh,GAK,51%
same,%Inh,"GCN2(Kin.Dom.2,S808G)",33%
same,%Inh,GRK1,72%
same,%Inh,GRK2,79%
same,%Inh,GRK3,87%
same,%Inh,GRK4,0%
same,%Inh,GRK7,91.5%
same,%Inh,GSK3A,7%
same,%Inh,GSK3B; [1],0%
Cc1ccc(NC(=O)c2ccc(Cl)c(Cl)c2)cc1-c1ccc(C(=O)Nc2ccncc2)cc1 [GSK1398460],%Inh,FYN,31%
same,%Inh,GAK,45%
same,%Inh,"GCN2(Kin.Dom.2,S808G)",8%
same,%Inh,GRK1,0%
same,%Inh,GRK2,0%
same,%Inh,GRK3,24%
same,%Inh,GRK4,4%
same,%Inh,GRK7,0%
same,%Inh,GSK3A,6%
same,%Inh,GSK3B; [1],15%
Cc1cccc(Nc2nc(NCCN)ncc2C(N)=O)c1 [GSK1292139],%Inh,FYN,48%
same,%Inh,GAK,65%
same,%Inh,"GCN2(Kin.Dom.2,S808G)",41%
same,%Inh,GRK1,0%
same,%Inh,GRK2,0%
same,%Inh,GRK3,0%
same,%Inh,GRK4,15%
same,%Inh,GRK7,0%
same,%Inh,GSK3A,6%
same,%Inh,GSK3B; [1],11%
Cc1cc(-c2c(-c3ccc(F)cc3)ncn2CCCN2CCOCC2)nc(N)n1 [SB-222517],%Inh,FYN,0%
same,%Inh,GAK,5%
same,%Inh,"GCN2(Kin.Dom.2,S808G)",0%
same,%Inh,GRK1,31%
same,%Inh,GRK2,0%
same,%Inh,GRK3,4%
same,%Inh,GRK4,20%
same,%Inh,GRK7,0%
same,%Inh,GSK3A,0%
same,%Inh,GSK3B; [1],32%
CN(c1ccc(NC(=O)N2CCN(CCCN3CCOCC3)CC2)cc1)c1ccnc(Nc2ccc(CS(C)(=O)=O)cc2)n1.Cl [GW830899],%Inh,FYN,18%
same,%Inh,GAK,59%
same,%Inh,"GCN2(Kin.Dom.2,S808G)",0%
same,%Inh,GRK1,0%
same,%Inh,GRK2,0%
same,%Inh,GRK3,0%
same,%Inh,GRK4,43%
same,%Inh,GRK7,0%
same,%Inh,GSK3A,0%
same,%Inh,GSK3B; [1],0%
CCNc1nccc(-c2c(-c3ccc(F)cc3)ncn2C2CCN(C)CC2)n1,%Inh,FYN,0%
same,%Inh,GAK,57%
same,%Inh,"GCN2(Kin.Dom.2,S808G)",0%
same,%Inh,GRK1,0%
same,%Inh,GRK2,0%
same,%Inh,GRK3,0%
same,%Inh,GRK4,0%
same,%Inh,GRK7,0%
same,%Inh,GSK3A,21%
same,%Inh,GSK3B; [1],0%
Cc1ccc(NC(=O)c2cccc(N3CCCCC3)c2)cc1-c1ccc(C(=O)NCC2CC2)cc1 [GSK1917008],%Inh,FYN,15%
same,%Inh,GAK,11%
same,%Inh,"GCN2(Kin.Dom.2,S808G)",15%
same,%Inh,GRK1,3%
same,%Inh,GRK2,6%
same,%Inh,GRK3,27%
same,%Inh,GRK4,10%
same,%Inh,GRK7,0%
same,%Inh,GSK3A,27%
same,%Inh,GSK3B; [1],10%
Cc1ccc(-c2ccc3occ(-c4ccc(S(C)=O)cc4)c3c2)nn1 (stereo not shown),%Inh,FYN,0%
same,%Inh,GAK,0%
same,%Inh,"GCN2(Kin.Dom.2,S808G)",1%
same,%Inh,GRK1,12%
same,%Inh,GRK2,0%
same,%Inh,GRK3,0%
same,%Inh,GRK4,7%
same,%Inh,GRK7,0%
same,%Inh,GSK3A,3%
same,%Inh,GSK3B; [1],0%
Cl.Cl.NC(CNC(=O)c1cc(Br)c(-c2ccnc3[nH]ccc23)s1)c1ccccc1 (stereo not shown) [GSK1322949],%Inh,FYN,17%
same,%Inh,GAK,85%
same,%Inh,"GCN2(Kin.Dom.2,S808G)",0%
same,%Inh,GRK1,3%
same,%Inh,GRK2,39%
same,%Inh,GRK3,70%
same,%Inh,GRK4,76%
same,%Inh,GRK7,75%
same,%Inh,GSK3A,0%
same,%Inh,GSK3B; [1],3%
COc1cc(Nc2ccnc3cc(-c4ccncc4)ccc23)cc(OC)c1OC.Cl [GW494610],%Inh,FYN,75%
same,%Inh,GAK,84%
same,%Inh,"GCN2(Kin.Dom.2,S808G)",0%
same,%Inh,GRK1,4%
same,%Inh,GRK2,0%
same,%Inh,GRK3,35%
same,%Inh,GRK4,5%
same,%Inh,GRK7,0%
same,%Inh,GSK3A,10%
same,%Inh,GSK3B; [1],0%
CC(=O)Nc1cn2nc(Oc3cccc(NC(=O)c4cccc(C(F)(F)F)c4)c3)ccc2n1,%Inh,FYN,96.7%
same,%Inh,GAK,0%
same,%Inh,"GCN2(Kin.Dom.2,S808G)",37%
same,%Inh,GRK1,0%
same,%Inh,GRK2,0%
same,%Inh,GRK3,0%
same,%Inh,GRK4,1%
same,%Inh,GRK7,0%
same,%Inh,GSK3A,20%
same,%Inh,GSK3B; [1],0%
O=C(O)C(F)(F)F.O=c1[nH]ccc2nc(N[C@@H]3CCNC3)nc(Nc3cc(Cl)cc(Cl)c3)c12 [GSK2188764],%Inh,FYN,52%
same,%Inh,GAK,74%
same,%Inh,"GCN2(Kin.Dom.2,S808G)",69%
same,%Inh,GRK1,92%
same,%Inh,GRK2,47%
same,%Inh,GRK3,32%
same,%Inh,GRK4,86%
same,%Inh,GRK7,70%
same,%Inh,GSK3A,49%
same,%Inh,GSK3B; [1],19%
Nc1cccc(-c2ccc3c(N)n[nH]c3c2)c1 [GSK2193613],%Inh,FYN,13%
same,%Inh,GAK,44%
same,%Inh,"GCN2(Kin.Dom.2,S808G)",0%
same,%Inh,GRK1,0%
same,%Inh,GRK2,0%
same,%Inh,GRK3,55%
same,%Inh,GRK4,9%
same,%Inh,GRK7,0%
same,%Inh,GSK3A,0%
same,%Inh,GSK3B; [1],96.2%
COc1cccc(C2=C(Nc3cccc(O)c3)C(=O)NC2=O)c1 [SB-390771],%Inh,FYN,0%
same,%Inh,GAK,0%
same,%Inh,"GCN2(Kin.Dom.2,S808G)",0%
same,%Inh,GRK1,4%
same,%Inh,GRK2,0%
same,%Inh,GRK3,31%
same,%Inh,GRK4,0%
same,%Inh,GRK7,100%
same,%Inh,GSK3A,0%
same,%Inh,GSK3B; 1 µM,13%
COc1ccc(NC(=O)c2ccoc2)cc1-c1ccc(C(=O)NCC2CC2)cc1 [GW810437],%Inh,FYN,0%
same,%Inh,GAK,0%
same,%Inh,"GCN2(Kin.Dom.2,S808G)",0%
same,%Inh,GRK1,24%
same,%Inh,GRK2,0%
same,%Inh,GRK3,0%
same,%Inh,GRK4,0%
same,%Inh,GRK7,0%
same,%Inh,GSK3A,0%
same,%Inh,GSK3B; [1],26%
